Tb PYK inh: blocks Trypanosoma brucei pyruvate kinase; Q57TT1; TbPYK enzyme, Kinase-Glo Plus ATP luminescence, 45 min; Potency, µM (series often up to 76.8 µM), most hits filed as inhibitors; actives 0.12% (n = 410,000); AID 624173; also: nearly all actives have a fitted effect of over 50% in size
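Luminescence from Kinase-Glo Plus, added after a 45-minute room-temperature reaction, served as the end-point read-out. The enzyme and substrate were preincubated with compound before ADP (130 uM final) initiated turnover. Concentration-effect curves came from normalized qHTS data.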
LmPK inh: inhibitors of Leishmania mexicana pyruvate kinase. Q27686. purified LmPK, Kinase-Glo ATP luminescence, 1 h. Potency, µM (top dose mostly 57.5 µM), actives largely listed as inhibitors. actives 0.37% (n = 290,000). AID 1721
Target sequence (Q27686 whole entry, looked up): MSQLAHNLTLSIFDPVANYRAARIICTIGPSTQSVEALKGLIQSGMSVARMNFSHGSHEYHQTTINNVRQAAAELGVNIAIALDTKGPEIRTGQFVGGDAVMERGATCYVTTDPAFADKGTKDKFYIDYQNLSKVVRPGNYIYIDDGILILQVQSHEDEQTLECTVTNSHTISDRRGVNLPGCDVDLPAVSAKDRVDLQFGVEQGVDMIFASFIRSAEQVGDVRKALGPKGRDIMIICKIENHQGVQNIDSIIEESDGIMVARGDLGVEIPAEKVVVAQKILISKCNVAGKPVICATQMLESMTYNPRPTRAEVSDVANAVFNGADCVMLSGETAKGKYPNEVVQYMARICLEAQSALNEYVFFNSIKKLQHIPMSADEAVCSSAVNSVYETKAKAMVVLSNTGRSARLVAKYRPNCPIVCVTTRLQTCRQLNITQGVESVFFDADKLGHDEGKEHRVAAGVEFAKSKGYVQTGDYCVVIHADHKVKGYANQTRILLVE
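Screened at intermediate enzyme activity to detect both inhibitors and activators: LmPK at 0.1 nM, with a 0.5 nM enzyme column as activation reference. PEP 0.5 mM, ADP 0.1 mM; ATP detected by luminescence after 1 h.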
NS1 function inh: inhibitors of influenza NS1 protein function. AID 2326. Potency, µM (doses to about 46.1 µM). actives 0.4% (n = 270,000); calls by dose curve; also: actives are rising curves; nearly all actives have a fitted effect of over 50% in size
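S. cerevisiae expressing influenza A NS1, grown in glucose, washed, then diluted 1:100 into pH 6.0 -URA galactose medium with 23 nl compound. Growth recovery read as OD600; NS1-free strain serves as control.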
Shiga inhibitor: Shiga toxin inhibition. Vero cells, Shiga toxin protein synthesis inhibition reporter. inhibition, % at 38.7 µM. actives 9.2% (n = 290,000); in the data active = inhibition mostly above about 28%, no sharp cut-off; inactive = mostly below about 43%
SARS PLP yeast: SARS-CoV PLP inhibition in yeast | S. cerevisiae expressing SARS-CoV PLpro, growth rescue | Potency, µM (highest dose often 32.9 µM), usual class: activators | actives 0.19% (n = 330,000); calls by dose curve; also: nearly all actives have a fitted effect of over 55% in size
CHX counter: counter-screen for Shiga toxin inhibitors: cycloheximide protein synthesis inhibition. AID 2314. cell reporter, cycloheximide protein synthesis inhibition counterscreen. max response, %. actives 12% (n = 300,000); in the data active = max response mostly above about 13%, no sharp cut-off; inactive = mostly below about 14%; also: read at 38.3 µM for the half of the compounds with a filed dose
Numbers stand for hits; [ ] = remark or other dose. Shown is part of a subset that was picked to be rich in hits. Unless noted, calls follow the shape of the dose curve; as a rule, active = well fitted curve in the direction sought with a large enough effect; inconclusive = small, poorly fitted or top-dose-only effect, or another doubt; inactive = no such curve, though single readings can be large; an effect the other way counts as inactive or inconclusive.

COc1cc([N+](=O)[O-])ccc1NC(=O)NCc1ccccn1 was read as Tb PYK inh inactive, LmPK inh inactive, NS1 function inh inactive, Shiga inhibitor inactive, SARS PLP yeast inactive and CHX counter 12.3.
For Cc1ccc(-c2nc3ccc([N+](=O)[O-])cc3[nH]2)cc1 the results were Tb PYK inh inactive, LmPK inh inactive, Shiga inhibitor 123.7, SARS PLP yeast inactive and CHX counter 16.0.
`COC(=O)C1=C(C)NC(=O)/C1=C\c1cc(C)n(-c2ccccc2)c1C` gave Tb PYK inh inactive, LmPK inh inactive, Shiga inhibitor 102, SARS PLP yeast inactive and CHX counter 35.
For CC1=CC(C)(C)Nc2ccc(OC(=O)CCN3C(=O)c4ccccc4C3=O)cc21 the results were Tb PYK inh inactive, LmPK inh inactive, NS1 function inh inactive, Shiga inhibitor inactive, SARS PLP yeast inconclusive and CHX counter 21.6.
Cc1nc2cc(Nc3nnc(-c4ccccc4)c4ccccc34)ccc2n1C was read as Tb PYK inh inactive, LmPK inh inactive, NS1 function inh inactive, Shiga inhibitor inactive, SARS PLP yeast inactive and CHX counter 45.1.
`CCCS(=O)(=O)NC(=O)C1(C)CCN(C(=O)Cc2ccc(F)cc2)C1` (configuration not stated) gave Tb PYK inh inactive.
`COc1cccc2cc(-c3csc(CCn4nc(C)cc4C)n3)c(=O)oc12` gave Tb PYK inh inactive, LmPK inh inactive, NS1 function inh inactive, Shiga inhibitor inactive, SARS PLP yeast inactive and CHX counter inactive.
For CCOc1cc(/C=N\Nc2nc(Nc3ccccc3)nc(N3CCOCC3)n2)ccc1OC(=O)c1ccco1 the results were Tb PYK inh inactive, LmPK inh inactive, NS1 function inh inactive, Shiga inhibitor inactive, SARS PLP yeast inactive and CHX counter 20.
`O=C(N=Nc1c(O)[nH]c2ccccc12)c1ccco1` gave Tb PYK inh inactive, LmPK inh 25µM, NS1 function inh inactive, Shiga inhibitor 65, SARS PLP yeast inactive and CHX counter 45.
For Cc1ccc(Nc2c(F)cccc2Cl)c(CC(=O)O)c1 the results were Tb PYK inh inactive.
`CC(C)(C)c1ccc(C(=O)O/N=C(\N)c2ccccc2)cc1` gave Tb PYK inh inactive, LmPK inh inactive, NS1 function inh inactive, Shiga inhibitor 74, SARS PLP yeast inactive and CHX counter 60.
For O=C(NCCc1ccc(Cl)cc1)C12CC3CC(CC(O)(C3)C1)C2 the results were Tb PYK inh inactive, LmPK inh inactive, NS1 function inh inactive, Shiga inhibitor inactive, SARS PLP yeast inactive and CHX counter 19.
Screening COCC(=O)OCC(=O)Nc1cc(C)c(C)cc1[N+](=O)[O-] returned Tb PYK inh inactive, LmPK inh inactive, NS1 function inh inactive, Shiga inhibitor inactive, SARS PLP yeast inactive and CHX counter 16.
CCOc1cccc(C(=O)Nc2ccc(-c3nc4cc(C)cc(C)c4o3)cc2)c1 was read as Tb PYK inh inactive.
`COC(=O)C1=C(C)N(CC2CC2)C(=O)N[C@H]1c1ccccc1` gave Tb PYK inh inactive and LmPK inh inactive[11.5 µM].
`CCn1c2ccccc2c2cc(/C=N/NC(=O)c3ccc(O)cc3)ccc21` gave Tb PYK inh inactive, LmPK inh inactive, NS1 function inh inconclusive, Shiga inhibitor active, SARS PLP yeast inactive and CHX counter 26.
`Cc1cccc(C(=O)NNC2=CC(=O)CC(C)(C)C2)c1O` gave Tb PYK inh inactive, LmPK inh inactive, NS1 function inh inactive, Shiga inhibitor 65, SARS PLP yeast inactive and CHX counter 16.
Screening O=S(=O)(NCC1CCN(c2ccc(S(=O)(=O)N3CCOCC3)cc2)CC1)c1ccc(F)cc1 returned Tb PYK inh inactive, LmPK inh inactive, NS1 function inh inactive, Shiga inhibitor inactive, SARS PLP yeast inactive and CHX counter inactive.
For COc1ccc(OC)c(CNS(=O)(=O)c2ccc(-c3coc(C)n3)cc2)c1 the results were Tb PYK inh inactive.
Screening O=C1NC(=O)C(=Cc2ccc(-c3cc(Cl)ccc3[N+](=O)[O-])o2)C(=O)N1 returned Tb PYK inh 18µM, LmPK inh inactive, NS1 function inh inactive, Shiga inhibitor inactive, SARS PLP yeast inactive and CHX counter inactive.
CC1CCN(CCc2nc3cc(NC(=O)COc4ccc([N+](=O)[O-])cc4)ccc3n2C)CC1 was read as Tb PYK inh inactive, LmPK inh inactive, NS1 function inh inactive, Shiga inhibitor inactive, SARS PLP yeast inactive and CHX counter inactive.
For COc1ccc(OCC2c3cc(OC)c(OC)cc3CCN2C(=O)c2c(F)cccc2F)cc1 (configuration not stated) the results were Tb PYK inh inactive.
Cc1ccc(NC(=O)CSc2nnc(NC(=O)CN3CCOCC3)s2)cc1 was read as Tb PYK inh inactive, LmPK inh inactive, NS1 function inh inactive, Shiga inhibitor inactive, SARS PLP yeast inactive and CHX counter inactive.
For Cc1cccnc1NC(=S)Nc1ccc(Cl)c(Cl)c1 the results were Tb PYK inh inactive, LmPK inh inactive, NS1 function inh inactive, Shiga inhibitor 103, SARS PLP yeast inactive and CHX counter 32.
For COc1ccc(OS(=O)(=O)Cc2ccccc2)cc1 the results were Tb PYK inh inactive, LmPK inh inactive, NS1 function inh inactive, Shiga inhibitor 41, SARS PLP yeast inactive and CHX counter 20.
C[C@@H]1C[C@H]2[C@H]3C[C@@H](F)C4=CC(=O)C=C[C@]4(C)[C@@]3(Cl)[C@@H](O)C[C@@]2(C)[C@@H]1C(=O)COC(=O)C(C)(C)C was read as Tb PYK inh inactive.
COc1ccc(NC(=O)CSc2nc(-c3ccc(OC)cc3)[nH]c2-c2ccc(OC)cc2)cc1 was read as Tb PYK inh inactive.
For O=C(N/N=C/c1ccc2c(c1)OCCO2)c1ccncc1 the results were Tb PYK inh inactive, LmPK inh inactive, NS1 function inh inactive, Shiga inhibitor inactive, SARS PLP yeast inactive and CHX counter inactive.
`Cc1ccc(C)c(N2CCN(C(=O)c3ccc(Cl)c(NC4=NC5CS(=O)(=O)CC5S4)c3)CC2)c1` (configuration not stated) gave Tb PYK inh inactive, LmPK inh inactive, NS1 function inh inactive, Shiga inhibitor inactive, SARS PLP yeast inactive and CHX counter inactive.
`COc1cccc2sc(N(Cc3cccnc3)C(=O)c3ccc(S(=O)(=O)N(C)C)cc3)nc12` gave Tb PYK inh inactive.
`COc1ccc(OC(=O)c2cccc([N+](=O)[O-])c2)c(C(=O)/C=C/c2cccs2)c1` gave Tb PYK inh inactive, LmPK inh inactive, NS1 function inh inactive, Shiga inhibitor inactive, SARS PLP yeast inactive and CHX counter 19.
For O=C(Cn1cncn1)N/N=C/c1ccccc1O the results were Tb PYK inh inactive, LmPK inh inactive, NS1 function inh inactive, Shiga inhibitor inactive, SARS PLP yeast inactive and CHX counter 9.9.
For CC(=O)Nc1sc(C)c(C)c1CN1CCN(Cc2ccccc2)CC1 the results were Tb PYK inh inactive, LmPK inh inactive, NS1 function inh inactive, Shiga inhibitor inactive, SARS PLP yeast inactive and CHX counter inactive.

Assay outcomes (PubChem BioAssay)
